# The source made the active and inactive calls. How the source made its calls: active means hit-call score of the fitted dose curve at least 0.9, where 1 is the maximum; inactive means score below 0.9.
# Test: IUF_NPC2b_neuronal_migration_120hr: Leibniz Research Institute for Environmental Medicine (IUF) 120-hour Neural Progenitor Cell Migration Assay for Neuron Migration (NPC2b) (AID 2284300)
# Procedure: IUF_NPC2-5 is a cell-based, multiplexed assay that uses hNPC, a human primary neural progenitor cells, with measurements taken at 72 or 120 hours after chemical dosing in a 96-well plate. Human neural progenitor cells (hNPC) are generated from human fetal brain cortex at gestational week (GW) 16-19. In the neural progenitor cell migration and differentiation assay (NPC2-5), hNPCs grown as spheres are plated on an extracellular matrix and migrate and differentiate out of the sphere core. The processes radial glia migration, neuronal and oligodendrocyte migration as well as neuronal differentiation, neuronal morphology and oligodendrocyte differentiation are studied using automated phase contrast imaging and automated fluorescence imaging in combination with high content image analysis. In parallel, the cell viability is assessed using an alamar blue viability assay and the cytotoxicity using a lactate dehydrogenase dependent membrane integrity assay.IUF_NPC2b_neuronal_migration_120hr is one of 12 assay components measured from the IUF_NPC2-5 assay. Neuronal migration distance at 120 hr is the mean distance of all neurons from the edge of the sphere core to each individual neuron (see IUF_NPC3_neuronal_differentiation_120hr). Neuronal migration is normalized to radial glia migration distance at 120 hr.Data from the IUF_NPC2b_neuronal_migration_120hr component was analyzed at the endpoint IUF_NPC2b_neuronal_migration_120hr in the positive analysis fitting direction relative to DMSO as the negative control and baseline of activity. Using a type of migration reporter, gain or loss-of-signal activity can be used to understand developmental effects.
# Culture protocol: After the cell expansion period the cells are cultured for up to four weeks in which they are passaged every week as described in 3.6. Between one to three days after passaging spheres at a size of 0.3 mm are picked for the test method. For the assessment of neural progenitor cell migration and differentiation, the spheres are plated on poly-D-lysine/laminin coated 96-well flat bottom plates in differentiation medium (N2) to initiate migration and differentiation. Thereby one 0.3 mm big sphere is plated in the middle of a well. The differentiation medium consists of DMEM and Ham's F12 at a ratio of 3 to 1 supplemented with 1% N2 and 1% penicillin and streptomycin. Within 5 days NPCs radially migrate out of the sphere core and differentiate into radial glia cells (nestin positive), neurons (TUBB3 positive), oligodendrocytes (O4 positive) and astrocytes (GFAP positive). Cultivation during the test method is performed at 37C and 5% CO2 at a ph of 7.2-7.6.Exposure: 0.3 mm big hNPC are plated in the already prepared test conditions. Exposure starts at day 0 of differentiation and is continued over five days of differentiation until the experiment is terminated. Cells are fed with fresh medium at day 3 of differentiation. Therefore, half of the test condition solution (e.g. solvent control or compound dilution) is replaced by freshly prepared test condition solution.Test Method: Migration distance and cytotoxicity is determined after 72 hours based on brightfield images of each well. The assay is terminated by the assessment of cell viability and cytotoxicity as well as cell fixation after 120 h. Immunocytochemistry is performed for Hoechst positive nuclei, TUBB3 positive neurons and O4 positive oligodendrocytes. On the ICC images, migration after 120 hours, neuronal and oligodendrocyte number, neuronal morphology and neuron/oligodendrocyte specific migration is assessed. immunocytochemical staining (ICC) generates an image for each sphere. The plates are scanned using an automated high content imaging device and all nuclei and their positions are determined automatically based on their intensity and size. Images are imported to the Omnisphero software to run the image analysis that measures the following endpoints. […]
SMILES,outcome,AC50
O=[N+]([O-])/N=C1\NCCN1Cc1ccc(Cl)nc1,inactive,
O=S(=O)(O)C(F)(F)C(F)(F)C(F)(F)C(F)(F)C(F)(F)C(F)(F)C(F)(F)C(F)(F)F,inactive,
CC1(C)C(C=C(Cl)Cl)C1C(=O)OC(C#N)c1ccc(F)c(Oc2ccccc2)c1 (stereo not drawn),inactive,
CC(C)N(C(=O)COc1nnc(C(F)(F)F)s1)c1ccc(F)cc1,inactive,
CC1(c2ccc(Oc3ccccc3)cc2)OC(=O)N(Nc2ccccc2)C1=O (stereo not drawn),inactive,
CC[C@H](C)[C@H]1O[C@]2(C=C[C@@H]1C)C[C@@H]1C[C@@H](C/C=C(\C)[C@@H](O[C@H]3C[C@H](OC)[C@@H](O[C@H]4C[C@H](OC)[C@@H](O)[C@H](C)O4)[C@H](C)O3)[C@@H](C)/C=C/C=C3\CO[C@@H]4[C@H](O)C(C)=C[C@@H](C(=O)O1)[C@]34O)O2 (tested in a mixture with another compound),inactive,
O=C(O)COc1ccc(Cl)cc1Cl,inactive,
CNC(=O)CSP(=S)(OC)OC,inactive,
O=S1OCC2C(CO1)C1(Cl)C(Cl)=C(Cl)C2(Cl)C1(Cl)Cl (stereo not drawn),inactive,
COP(=O)(OC)OC=C(Cl)Cl,,53.3 µM (active)
CCC(C)(C)C(=O)OC1=C(c2ccc(Cl)cc2Cl)C(=O)OC12CCCCC2,inactive,
O=C(O)C(F)(F)C(F)(F)C(F)(F)C(F)(F)C(F)(F)C(F)(F)C(F)(F)F,inactive,
COP(=S)(OC)Oc1ccc([N+](=O)[O-])cc1,inactive,

# Reference: PubChem BioAssay (EPA / NIEHS)
